This is part of a sample that, as a whole, favours compounds with a hit. Of some 79,000 tested, about 15% had one in any assay. A number with no mark means an inactive call. Active and inactive are the calls of the source. Rule as the data show it: active = growth inhibition above about 70%; inactive = the rest.

Experiment [1] in a line: NCI Yeast Anticancer Drug Screen. Data for the rad50 strain (AID 155).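 Also: 0% = growth of vehicle-only cultures of the same strain.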 Conditions: S. cerevisiae rad50 strain growth inhibition, active compounds read high. Put shortly: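 Vehicle-treated cultures provide the reference for the growth inhibition reported for compound-exposed, repair-deficient yeast.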
Experiment [2] is described as follows: NCI Yeast Anticancer Drug Screen. Data for the mec2-1 strain (AID 157). Conditions: S. cerevisiae mec2-1 strain, active compounds read high. The essentials:
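Test agents were screened against the mec2-1 yeast strain, with defined DNA repair or cell cycle alteration. Growth was scored as inhibition against vehicle-only controls.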

A short description of experiment [3]: NCI Yeast Anticancer Drug Screen. Data for the sgs1 mgt1 strain (AID 161).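 Also: 0% = growth of cultures given vehicle only.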 The settings on record: S. cerevisiae sgs1 mgt1 strain, active compounds read high. The essentials:
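Read-out: growth inhibition vs vehicle controls. Cells: mutant yeast strain deficient in DNA damage repair.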

The nature of experiment [4]: NCI Yeast Anticancer Drug Screen. Data for the cln2 rad14 strain (AID 165).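 Also: 0% = growth equal to vehicle treated cultures.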 Conditions: S. cerevisiae cln2 rad14 strain, active compounds read high. Put shortly: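 Growth of compound-exposed yeast (cln2 rad14 genotype) measured and expressed as inhibition relative to vehicle.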
The nature of experiment [5]: NCI Yeast Anticancer Drug Screen. Data for the bub3 strain (AID 167). Conditions: S. cerevisiae bub3 mutant strain, active compounds read high. The essentials: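 Mutant yeast screening strain plus compound; vehicle-treated cultures serve as the 0% inhibition reference.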
The nature of experiment [6]: NCI Yeast Anticancer Drug Screen. Data for the mlh1 rad18 strain (AID 175). The settings on record: S. cerevisiae mlh1 rad18 strain growth inhibition, active compounds read high. The essentials: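 In this whole-cell yeast screen, a strain with altered DNA damage repair is challenged with compound, and its growth is measured against matched vehicle-treated controls.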
Where [7] appears, read: at 5.0 µM (retest, dose inferred, filed as 0.5).
Setting [8] is: at 50.0 µM (retest, dose inferred, filed as 5.0).

As for `CN(C)C=NCCNc1ccc([N+](=O)[O-])cn1`, the growth inhibition was -154% in experiment [1] (setting [7]); -166% in experiment [1] (setting [8]); 4.4% in experiment [1] (at 50.0 µM); -49% in experiment [2] (setting [7]); -57% in experiment [2] (setting [8]); 4.2% in experiment [2] (at 50.0 µM). Moreover, the growth inhibition was -62% in experiment [3] (setting [7]); -66% in experiment [3] (setting [8]); -6.6% in experiment [3] (at 50.0 µM); -46% in experiment [4] (setting [7]); -59% in experiment [4] (setting [8]); 24.5% in experiment [4] (at 50.0 µM). The growth inhibition in experiment [5] (setting [7]) is -70%; in experiment [5] (setting [8]), -77%; in experiment [5] (at 50.0 µM) it was 19.8%; in experiment [6] (setting [7]), -139%; in experiment [6] (setting [8]), -120%; in experiment [6] (at 50.0 µM), 3.6%.

For the compound `CCCCCCCCCCCCCCCCOC(=O)C[n+]1cccc(C(N)=O)c1`, the growth inhibition was 2% in experiment [1] (setting [7]); 50% in experiment [1] (setting [8]); 89.8% (active) in experiment [1] (at 50.0 µM); 8% in experiment [2] (setting [7]); 85% (active) in experiment [2] (setting [8]); 94.4% (active) in experiment [2] (at 50.0 µM). Further, the growth inhibition in experiment [3] (setting [7]) was 27%; in experiment [3] (setting [8]), 92% (active); in experiment [3] (at 50.0 µM), 97.2% (active); in experiment [4] (setting [7]), -5%; in experiment [4] (setting [8]), 22%; in experiment [4] (at 50.0 µM), 36%. Moreover, the growth inhibition in experiment [5] (setting [7]) is -1%; in experiment [5] (setting [8]), 79% (active); in experiment [5] (at 50.0 µM), 73% (active); in experiment [6] (setting [7]), 42%; in experiment [6] (setting [8]), 82% (active); in experiment [6] (at 50.0 µM), 92.3% (active).

Take `CCN(CC)C(=O)C(C)OC(C)=O` (stereo not given): the growth inhibition was -1% in experiment [1] (setting [7]); 0% in experiment [1] (setting [8]); -21.4% in experiment [1] (at 50.0 µM); 2% in experiment [2] (setting [7]); 1% in experiment [2] (setting [8]); 17.6% in experiment [2] (at 50.0 µM). For the same compound, the growth inhibition is 2% in experiment [3] (setting [7]); -1% in experiment [3] (setting [8]); -11.8% in experiment [3] (at 50.0 µM); -2% in experiment [4] (setting [7]); -3% in experiment [4] (setting [8]); -16% in experiment [4] (at 50.0 µM). In addition, the growth inhibition in experiment [5] (setting [7]) is 2%; in experiment [5] (setting [8]), -5%; in experiment [5] (at 50.0 µM) it was 8.7%; in experiment [6] (setting [7]) it was 1%; in experiment [6] (setting [8]) it was 3%; in experiment [6] (at 50.0 µM), 27.1%.

Take `c1ccc(-c2cc(Nc3ccc4c(c3)OCO4)c3cc(C4CCCCC4)ccc3n2)cc1`: the growth inhibition in experiment [1] (setting [7]) is 10%; in experiment [1] (setting [8]), 95% (active); in experiment [1] (at 50.0 µM) it was 79% (active); in experiment [2] (setting [7]), 6%; in experiment [2] (setting [8]) it was 96% (active); in experiment [2] (at 50.0 µM), 83.9% (active). Further, the growth inhibition in experiment [3] (setting [7]) was 27%; in experiment [3] (setting [8]) it was 97% (active); in experiment [3] (at 50.0 µM) it was 96.7% (active); in experiment [4] (setting [7]), -8%; in experiment [4] (setting [8]) it was 93% (active); in experiment [4] (at 50.0 µM) it was 60.4%. The growth inhibition in experiment [5] (setting [7]) was 4%; in experiment [5] (setting [8]), 96% (active); in experiment [5] (at 50.0 µM) it was 41.2%; in experiment [6] (setting [7]), 7%; in experiment [6] (setting [8]), 94% (active); in experiment [6] (at 50.0 µM) it was 98.2% (active).

As to `CC(N)C1C(C)CC2C3CC=C4CC(O)CCC4(C)C3CCC21C` (stereo not given), the growth inhibition is 50% in experiment [1] (setting [7]); 85% (active) in experiment [1] (setting [8]); 4.45% in experiment [1] (at 50.0 µM); 35% in experiment [2] (setting [7]); 74% (active) in experiment [2] (setting [8]); 25.1% in experiment [2] (at 50.0 µM). Moreover, the growth inhibition in experiment [3] (setting [7]) was 83% (active); in experiment [3] (setting [8]), -19%; in experiment [3] (at 50.0 µM), 74% (active); in experiment [4] (setting [7]) it was 49%; in experiment [4] (setting [8]), 86% (active); in experiment [4] (at 50.0 µM), 8.3%. In addition, the growth inhibition in experiment [5] (setting [7]) is 52%; in experiment [5] (setting [8]) it was 85% (active); in experiment [5] (at 50.0 µM), 84.1% (active); in experiment [6] (setting [7]), 57%; in experiment [6] (setting [8]), 86% (active); in experiment [6] (at 50.0 µM) it was 53.2%.

With `O=C(CSSCC(=O)Nc1ccccc1)Nc1ccccc1`, the growth inhibition in experiment [1] (setting [7]) is -6%; in experiment [1] (setting [8]), 15%; in experiment [1] (at 50.0 µM) it was 29.6%; in experiment [2] (setting [7]), 1%; in experiment [2] (setting [8]), 35%; in experiment [2] (at 50.0 µM), 17.5%. Besides, the growth inhibition in experiment [3] (setting [7]) is 1%; in experiment [3] (setting [8]) it was -10%; in experiment [3] (at 50.0 µM), 54.8%; in experiment [4] (setting [7]) it was -5%; in experiment [4] (setting [8]) it was 10%; in experiment [4] (at 50.0 µM) it was 48.2%. Moreover, the growth inhibition is -12% in experiment [5] (setting [7]); 6% in experiment [5] (setting [8]); 22.8% in experiment [5] (at 50.0 µM); -12% in experiment [6] (setting [7]); 19% in experiment [6] (setting [8]); 22% in experiment [6] (at 50.0 µM).

As for `COC(=O)C1CCN(Cc2ccccc2)CC1=O` (stereo not given), the growth inhibition in experiment [1] (setting [7]) was 38%; in experiment [1] (setting [8]), 57%; in experiment [1] (at 50.0 µM) it was 89.3% (active); in experiment [2] (setting [7]) it was 48%; in experiment [2] (setting [8]) it was 51%; in experiment [2] (at 50.0 µM) it was 92.1% (active). Besides, the growth inhibition in experiment [3] (setting [7]) is 77% (active); in experiment [3] (setting [8]) it was 100% (active); in experiment [3] (at 50.0 µM), 93.2% (active); in experiment [4] (setting [7]) it was 83% (active); in experiment [4] (setting [8]), 100% (active); in experiment [4] (at 50.0 µM) it was 90% (active). Besides, the growth inhibition is 81% (active) in experiment [5] (setting [7]); 98% (active) in experiment [5] (setting [8]); 90% (active) in experiment [5] (at 50.0 µM); 37% in experiment [6] (setting [7]); 47% in experiment [6] (setting [8]); 89.9% (active) in experiment [6] (at 50.0 µM).

For the compound `C/C(O)=c1\cc(C#N)c(=C(C#N)C#N)nc1C`, the growth inhibition in experiment [1] (setting [7]) was -4%; in experiment [1] (setting [8]), -3%; in experiment [1] (at 50.0 µM), 8.05%; in experiment [2] (setting [7]) it was -2%; in experiment [2] (setting [8]), 1%; in experiment [2] (at 50.0 µM), -0.15%. Also, the growth inhibition was 2% in experiment [3] (setting [7]); 5% in experiment [3] (setting [8]); 1.15% in experiment [3] (at 50.0 µM); -1% in experiment [4] (setting [7]); -8% in experiment [4] (setting [8]); -3% in experiment [4] (at 50.0 µM). Also, the growth inhibition in experiment [5] (setting [7]) is 3%; in experiment [5] (setting [8]), 11%; in experiment [5] (at 50.0 µM) it was 10.6%; in experiment [6] (setting [7]), 0%; in experiment [6] (setting [8]), 3%; in experiment [6] (at 50.0 µM), 46.4%.

For the compound `CCCCNC(=S)N/N=C/c1cccc(C)n1`, the growth inhibition was -3% in experiment [1] (setting [7]); 98% (active) in experiment [1] (setting [8]); 1.35% in experiment [1] (at 50.0 µM); -8% in experiment [2] (setting [7]); 98% (active) in experiment [2] (setting [8]); 32.5% in experiment [2] (at 50.0 µM). In addition, the growth inhibition is -16% in experiment [3] (setting [7]); 98% (active) in experiment [3] (setting [8]); 59.2% in experiment [3] (at 50.0 µM); -11% in experiment [4] (setting [7]); 99% (active) in experiment [4] (setting [8]); 17.4% in experiment [4] (at 50.0 µM). Further, the growth inhibition was -27% in experiment [5] (setting [7]); 97% (active) in experiment [5] (setting [8]); 42.5% in experiment [5] (at 50.0 µM); 8% in experiment [6] (setting [7]); 99% (active) in experiment [6] (setting [8]); -11.1% in experiment [6] (at 50.0 µM).

For `O=[N+]([O-])c1c[nH]c2ncnc(SCc3ccccc3)c12`, the growth inhibition in experiment [1] (setting [7]) is 98% (active); in experiment [1] (setting [8]), 98% (active); in experiment [1] (at 50.0 µM) it was 100% (active); in experiment [2] (setting [7]) it was 99% (active); in experiment [2] (setting [8]), 99% (active); in experiment [2] (at 50.0 µM), 99.3% (active). In addition, the growth inhibition was 99% (active) in experiment [3] (setting [7]); 99% (active) in experiment [3] (setting [8]); 99.2% (active) in experiment [3] (at 50.0 µM); 86% (active) in experiment [4] (setting [7]); 99% (active) in experiment [4] (setting [8]); 94.3% (active) in experiment [4] (at 50.0 µM). The growth inhibition is 97% (active) in experiment [5] (setting [7]); 99% (active) in experiment [5] (setting [8]); 98.7% (active) in experiment [5] (at 50.0 µM); 98% (active) in experiment [6] (setting [7]); 98% (active) in experiment [6] (setting [8]); 98.9% (active) in experiment [6] (at 50.0 µM).

The values are drawn from PubChem BioAssay (NCI).
